Screening results from PubChem.
Rv3671c protease = inhibitors of M. tuberculosis serine protease Rv3671c; actives 0.048% (n = 320,000); P9WHR9; inhibition, % at 5.96 µM; in the data active means inhibition above about 38%;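 further: extracellular domain of Rv3671c used as enzyme; 0% = enzyme with DMSO and 100% = no enzyme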
Target sequence (P9WHR9 whole entry, looked up, the tested form may be a part): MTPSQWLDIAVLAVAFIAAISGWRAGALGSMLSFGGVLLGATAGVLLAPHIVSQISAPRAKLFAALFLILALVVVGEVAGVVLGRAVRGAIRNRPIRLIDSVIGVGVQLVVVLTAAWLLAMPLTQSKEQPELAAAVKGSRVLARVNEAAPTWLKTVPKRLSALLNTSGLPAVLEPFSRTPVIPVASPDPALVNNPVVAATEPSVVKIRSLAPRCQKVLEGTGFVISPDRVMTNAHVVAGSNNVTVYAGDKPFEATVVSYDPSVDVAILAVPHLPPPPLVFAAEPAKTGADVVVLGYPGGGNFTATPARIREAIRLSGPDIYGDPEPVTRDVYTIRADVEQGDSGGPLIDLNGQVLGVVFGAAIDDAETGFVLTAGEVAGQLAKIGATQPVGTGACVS
Mtb betalactam = beta-lactam sensitization of Mtb H37Rv. M. tuberculosis H37Rv growth with meropenem, percent inhibition. inhibition, % at 25 µM. actives 0.27% (n = 330,000); call rule not given here;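 further: growth measured after seven days incubation then overnight dye step; 0% = bacteria only wells and 100% = bacteria with antibiotic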
Mtb UGM inh = inhibitors of M. tuberculosis UDP-galactopyranose mutase; P9WIQ1; purified UGM, fluorescence polarization probe displacement; AID 504406; actives 0.06% (n = 320,000); inhibition, % at 10 µM; in the data active means inhibition above about 10%, passing the limit was not always enough
FBA Mtb inh = Mtb fructose-bisphosphate aldolase inhibition; purified M. tuberculosis FBA, fluorescence read-out; inhibition, % at 1 µM; actives 2.3% (n = 360,000); AID 588726; in the data active means inhibition above about 27%;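 further: 0% = vehicle and 100% = reference inhibitor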
SSB-PriA inh = inhibitors of Klebsiella pneumoniae PriA binding to SSB C-terminal tail. AlphaScreen SSBct-PriA binding, biotinylated peptide. inhibition, % at 33 µM. actives 0.6% (n = 430,000). AID 1272365; in the data active means inhibition mostly above about 37%, no sharp cut-off; inactive means mostly below about 20%;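 further: plate controls were negative control peptide for no effect and reference peptide for full effect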
GDH-TPI inh = counter-screen for M. tuberculosis FBA inhibitors: GDH-TPI coupled enzymes | GDH-TPI coupled enzyme counterscreen, NADH absorbance | inhibition, % at 4.8 µM | actives 1.2% (n = 360,000) | AID 588335; in the data active means inhibition above about 30%;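 further: 0% = DMSO wells and 100% = wells lacking the enzyme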
* hit, by the source's call; i = inactive; ? = inconclusive; / = no result given; + = active, no number; ! = a repeat was not active. Rows were chosen to be rich in hits. Some 3.2% of all compounds tested hit in one or more screens of this group.

SMILES	Rv3671c protease	Mtb betalactam	Mtb UGM inh	FBA Mtb inh	SSB-PriA inh	GDH-TPI inh
N#Cc1c(N=Cc2c(O)n(Cc3ccco3)c(=O)[nH]c2=O)sc2c1CCCC2	/	/	/	/	10	/
N#Cc1c(-c2ccccc2)[nH]c(=O)[nH]c1=O	-1	-4	1	0	-16	5
COc1ccc(-c2cc(C(=O)OCC(=O)N3CCOCC3)c3ccccc3n2)cc1	-18	65	-2	19	-32	22
O=c1ccc2ccccc2n1Cc1cccc(F)c1	14	2	0	2	4	11
CNc1cncc(-c2ccc(F)c(F)c2)n1	/	/	/	168*	/	23
CC1(C)OC(C)(C)C(=CNc2ccccc2)C1=O	/	/	/	/	-3	/
O=C(Nc1nc2c(s1)CCCC2=O)c1cnccn1	-5	21	3	2	-5	32*
COc1ccc(NC(=O)CSc2ccc(F)cc2)c([N+](=O)[O-])c1	/	/	/	/	65*	/
CN1CCN(c2cc(-c3cc(O)c4ncccc4c3)ccn2)CC1	1	3	1	-3	67*	6
Cc1ccc(S(=O)(=O)/N=C2/NC(=O)/C(=C/c3ccccc3)S2)cc1	-7	2	2	-1	/	34*
Cc1ccccc1NC(=S)c1ccc2ccccc2n1	4	61	0	3	65*!	9
Nc1nc(NCc2ccco2)nc(NCCO)c1[N+](=O)[O-]	3	-10	-1	-5	-2	32*
COc1cccc(/C=N/n2c(-c3n[nH]c4c3CCC4)n[nH]c2=S)c1O	13	-3	1	4	/	5
O=C1Nc2ccccc2C1=Nc1ccc2[nH]c3ccccc3c2c1	/	/	/	41*	-7	18
NCc1ccnc(-c2ccccn2)n1	/	/	/	/	126*	/
O=C(N/C(=C\c1cccnc1)c1nc2ccccc2[nH]1)c1cccc(Br)c1	-2	5	-1	-1	-2	22
COc1ccc(-c2nc3ccc(C)cn3c2Cc2ccccc2)cc1OC	/	/	/	90*	/	/
COc1cc(C(=O)NC(=S)NNC(=O)c2ccc3c(c2)OCO3)cc(OC)c1OC	-1	12	-1	0	-1	32*
CCNC(=S)NNC(=O)c1ccccn1	-4	48	1	-1	92*	-1
COc1ccc(-c2nc(C#N)c(N3CCc4ccccc4C3)o2)cc1OC	4	98	0	150*	30	41*
O=C(N/N=C/c1ccc([N+](=O)[O-])cc1)c1cccc(N2CCCC2=O)c1	3	-3	0	-3	/	40*
COC(=O)c1sc(NC(=O)c2ccco2)nc1C	-4	3	-3	-1	-13	41*
COc1ccc(-c2c(C)oc3c(CN4CCOCC4)c(O)ccc3c2=O)cc1OC	9	0	5	18	-6	9
Oc1ccc(Cl)cc1CN1CCN(Cc2ccccc2)CC1	-2	2	-3	-12	-9	63*
Cc1cc(C#Cc2c(-c3ccccc3)n(C)c3ccccc23)ccc1F	-16	-2	2	27*	-10	16
SMILES	Rv3671c protease	Mtb betalactam	Mtb UGM inh	FBA Mtb inh	SSB-PriA inh	GDH-TPI inh
O=C(NCc1ccc(F)cc1)C(=O)Nc1ccc(F)cc1F	/	/	/	/	-9	/
CCOc1cccc2sc(NCCN(C)C)nc12	/	/	/	/	17	/
O=C(O)c1cccc(Cn2c(Cl)c(/C=N/NC(=O)c3ccccc3)sc2=O)c1	0	0	-1	-7	/	56*
CN(C)C(=O)COC(=O)c1cc(Cl)cc(Cl)c1N	1	-15	-1	127*	-6	5
CSCCC(C)(O)CNC(=O)C(=O)NCCc1ccccc1 (stereo not given)	/	/	/	/	7	/
C=CC(=O)Nc1cccc(Oc2ccnc3[nH]ccc23)c1	/	/	/	180*	14	2
Cc1cc2cc(CNS(=O)(=O)N(C)C)ccc2[nH]1	3	-7	1	-1	46*!	0
CCCCOc1ccccc1C(=O)NNC(=S)NC(=O)c1ccccc1[N+](=O)[O-]	7	94	6	-5	3	31*
CCOC(=O)COc1ccc2cc(C(=O)OCC)c(=O)oc2c1	0	77	0	184*	2	38*
CCOC(=O)C1=C(N)OC(C)=C(C#N)C1c1ccco1 (stereo not given)	3	?	2	-2	-6	13
CCCCNc1c(-c2ccc(-c3ccc(C(C)=O)cc3)c(OC)c2)nc2cnccn12	7	99	-1	15	-6	34*
CCN(CC)C(=O)c1cccc2nc3ccccc3nc12	2	-2	2	-2	-1	6
CN(C)/C=C/C(=O)c1ccc(Cl)cc1	-13	10	-2	2	-8	48*
Cc1cc(N)n(-c2nc(-c3ccccc3)cc(=O)[nH]2)n1	/	/	/	/	53*!	/
Cc1cc(=O)n2c(n1)SCC2CC(=O)NCCCOC(C)C (stereo not given)	/	/	/	/	3	/
CCc1cc(=O)oc2c(C)c(O)c(CN(C)C)cc12	2	-4	2	+	-5	32*
Cc1nc2scc(C)n2c(=O)c1NC(=O)c1cc2cc(Br)ccc2oc1=O	/	/	/	/	-6	/
COc1ccc(C(=O)NC2CCN(c3ncccc3-c3nc(C)no3)CC2)c(C)c1	/	/	/	/	-6	/
COc1cccc(-c2cc(C(F)(F)F)n3ncc(C(=O)O)c3n2)c1	3	-19	0	2	-17	14
O=C(NN=Cc1cc([N+](=O)[O-])c(N2CCOCC2)cc1N1CCOCC1)c1cccnc1	/	/	/	/	-13	/
O=C(O)C1CCN(c2ccc(S(=O)(=O)N3CCC(C(=O)O)CC3)cc2[N+](=O)[O-])CC1	-3	-5	1	-3	-16	0
O=C(O)c1cc(O)c2c(c1)[C@H]([C@H]1c3cc(C(=O)O)cc(O)c3C(=O)c3c(O[C@@H]4O[C@H](CO)[C@@H](O)[C@H](O)[C@H]4O)cccc31)c1cccc(OC3O[C@H](CO)[C@@H](O)[C@H](O)[C@H]3O)c1C2=O (stereo not given in full)	75*	4	3	-6	6	10
COC(=O)c1ccc2c(CCO)c[nH]c2c1	8	9	1	+	-21	17
C=CCn1c(=N)c(C(=O)NCCCOC)cc2c(=O)n3cc(C)ccc3nc21	-1	17	0	+	-10	14
Cc1cccc(C)c1NC(=S)N=CN(C)C	/	/	/	/	-9	/
SMILES	Rv3671c protease	Mtb betalactam	Mtb UGM inh	FBA Mtb inh	SSB-PriA inh	GDH-TPI inh
CC(=O)N1CCN(CCN=Cc2c(O)n(-c3ccc(C)cc3)c(=S)[nH]c2=O)CC1	-5	-5	0	-3	6	37*
CCCCn1nc2cc(C(=O)NCc3cc(C(F)(F)F)cc(C(F)(F)F)c3)ccc2c1OC	1	1	2	10	-4	-3
N#Cc1c(Nc2ccccc2)c(/C=N\N=C/c2cccnc2)c[nH]c1=O	/	/	/	/	-9	/
COc1cccc(/C=N/Nc2nn3cnnc3c3ccccc23)c1O	15	95	0	2	/	32*
COCCNC(=O)Cn1cc(C=C2C(=O)NC(=O)NC2=O)c2ccccc21	2	-1	42*	-3	-12	11
O=C(c1cc(C2CC2)on1)N1CCCC(Cc2nc(C3CC3)no2)C1 (stereo not given)	/	/	/	/	0	/
COC(=O)C1=C(C)NC(C)=C(C(=O)OC)C1c1cn(-c2ccccc2)nc1-c1ccco1	0	-6	4	22	-4	34*
Cc1cccn2c(=O)c3cc(C(=O)NC4CCCC4)c(=N)n(CC4CCCO4)c3nc12 (stereo not given)	-20	-4	-1	+	-1	8
Cc1ccnc(Nc2ccc(NCCNC(=O)Nc3cccc(C(F)(F)F)c3)nn2)c1	/	/	/	/	32*	/
CC(/C=C/C=C/c1ccccc1)=N/NC(=O)CNc1ccc(C)cc1	0	12	0	-3	/	33*
Cc1cc(C(=O)N2CCC(n3c(=O)[nH]c4ccc(F)cc4c3=O)CC2)c(C)o1	/	/	/	/	-23	/
O=C(Nc1nc(-c2ccccn2)cs1)c1ccc(C(F)(F)F)cc1	/	/	/	/	31	/
Cc1noc(/C=C/N(C)C)c1S(=O)(=O)N1CCN(c2ccccc2)CC1	-7	-7	-2	4	-9	20
